The values that follow come from ChEMBL document CHEMBL3988442, “University of Dundee, Small-Polar-MMV Screening Library” (2021).

Values joined by “and” are separate entries in the source; they are usually repeats but may differ in a detail not shown here. Equal values may be shown once. For some of these results: Results with a measured potency or affinity are listed apart.

Parameters in all cases: scale not given: direction of the effect not stated beside the values
In assay [1] the target is Protein translocase subunit SecA (Escherichia coli (strain K12)) (UniProt P10408). Nature of the assay: Assay to Identify E. coli SecA ATPase Inhibitors. The class given is functional. Particulars: 30 µM.
Chain of Protein translocase subunit SecA (Escherichia coli (strain K12)) (P10408 whole entry): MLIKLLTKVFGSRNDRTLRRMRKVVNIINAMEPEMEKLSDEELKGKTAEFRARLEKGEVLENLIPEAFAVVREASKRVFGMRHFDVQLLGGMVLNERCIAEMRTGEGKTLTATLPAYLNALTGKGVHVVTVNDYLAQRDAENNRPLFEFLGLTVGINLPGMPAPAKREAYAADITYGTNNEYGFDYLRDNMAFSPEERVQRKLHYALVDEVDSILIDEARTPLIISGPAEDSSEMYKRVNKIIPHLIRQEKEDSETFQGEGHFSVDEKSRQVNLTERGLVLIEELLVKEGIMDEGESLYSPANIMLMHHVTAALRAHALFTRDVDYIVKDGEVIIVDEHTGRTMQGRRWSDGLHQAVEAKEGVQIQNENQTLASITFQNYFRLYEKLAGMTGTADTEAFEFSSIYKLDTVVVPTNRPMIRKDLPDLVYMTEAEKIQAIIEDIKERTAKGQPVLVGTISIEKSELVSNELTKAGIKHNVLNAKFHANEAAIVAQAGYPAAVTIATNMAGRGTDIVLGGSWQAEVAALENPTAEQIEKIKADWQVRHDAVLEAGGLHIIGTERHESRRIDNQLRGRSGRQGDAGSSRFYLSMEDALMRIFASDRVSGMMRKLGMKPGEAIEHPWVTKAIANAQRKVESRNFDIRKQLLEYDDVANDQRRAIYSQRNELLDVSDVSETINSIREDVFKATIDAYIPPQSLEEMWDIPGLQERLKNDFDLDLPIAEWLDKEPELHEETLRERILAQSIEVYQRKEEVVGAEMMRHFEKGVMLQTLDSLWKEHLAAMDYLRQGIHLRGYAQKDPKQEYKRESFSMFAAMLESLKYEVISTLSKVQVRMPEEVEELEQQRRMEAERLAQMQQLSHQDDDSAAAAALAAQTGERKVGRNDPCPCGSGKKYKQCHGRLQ
In assay [2] the target is T1, Ubiquitin-activating enzyme e1, putative (Leishmania donovani (strain BPK282A1)) (UniProt E9BSI1).
T1 sequence (whole entry): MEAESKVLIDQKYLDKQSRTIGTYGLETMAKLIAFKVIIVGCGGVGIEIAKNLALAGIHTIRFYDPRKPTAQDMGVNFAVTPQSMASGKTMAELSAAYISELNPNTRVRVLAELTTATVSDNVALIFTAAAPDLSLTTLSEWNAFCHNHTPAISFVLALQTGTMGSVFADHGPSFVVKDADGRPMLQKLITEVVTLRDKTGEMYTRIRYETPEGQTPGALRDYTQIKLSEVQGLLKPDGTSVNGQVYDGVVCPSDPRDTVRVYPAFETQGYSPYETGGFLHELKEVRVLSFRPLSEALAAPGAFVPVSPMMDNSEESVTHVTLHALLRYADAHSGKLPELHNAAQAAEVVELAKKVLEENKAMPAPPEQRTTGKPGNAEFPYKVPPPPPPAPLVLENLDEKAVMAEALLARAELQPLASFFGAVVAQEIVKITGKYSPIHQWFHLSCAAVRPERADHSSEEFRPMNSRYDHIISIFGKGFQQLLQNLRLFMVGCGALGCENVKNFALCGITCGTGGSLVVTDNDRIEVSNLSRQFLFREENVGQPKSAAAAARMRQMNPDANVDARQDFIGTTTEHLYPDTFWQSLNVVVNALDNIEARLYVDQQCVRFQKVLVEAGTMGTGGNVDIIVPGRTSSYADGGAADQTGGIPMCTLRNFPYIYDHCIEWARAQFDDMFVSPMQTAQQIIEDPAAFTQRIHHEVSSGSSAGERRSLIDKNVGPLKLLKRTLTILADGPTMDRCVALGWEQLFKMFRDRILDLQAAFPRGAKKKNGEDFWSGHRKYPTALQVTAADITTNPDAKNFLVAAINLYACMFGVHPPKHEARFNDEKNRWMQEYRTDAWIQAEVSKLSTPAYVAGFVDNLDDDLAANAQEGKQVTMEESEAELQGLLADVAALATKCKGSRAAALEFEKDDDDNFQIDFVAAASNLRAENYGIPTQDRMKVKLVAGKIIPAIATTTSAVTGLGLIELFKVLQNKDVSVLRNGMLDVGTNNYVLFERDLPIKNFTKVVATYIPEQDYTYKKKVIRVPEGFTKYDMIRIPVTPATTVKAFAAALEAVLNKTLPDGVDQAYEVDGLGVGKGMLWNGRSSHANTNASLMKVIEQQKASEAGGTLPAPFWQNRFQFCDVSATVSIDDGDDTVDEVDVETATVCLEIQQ
The experiment in a line: Leishmania donovani Ubiquitin Activating Enzyme (LdE1). In kind it is functional. Particulars: 30 µM.

Assay [3] has as its target AMP-activated protein kinase, AMPK (Homo sapiens) (UniProt P54646+O43741+P54619+Q9UGJ0+Q9Y478+Q13131+Q9UGI9). The experiment in a line: AMP-dependent Kinase enzyme assay. An in vitro enzyme assay that detects ADP turnover that is directly proportional to AMPK activity. This uses naive AMPK that is activated during the assay with MK-8722. In kind it is functional. As to conditions: 30 µM.

The target of assay [4] is Sialic acid-binding Ig-like lectin 9 (Homo sapiens) (UniProt Q9Y336). Nature of the assay: Hs-Siglec9 ALPHAscreen SOP 20170721. Particulars: 10 µM. On the technique in general: Alpha assays give light when donor and acceptor beads are brought close together.
Chain of Sialic acid-binding Ig-like lectin 9 (Homo sapiens) (Q9Y336 whole entry): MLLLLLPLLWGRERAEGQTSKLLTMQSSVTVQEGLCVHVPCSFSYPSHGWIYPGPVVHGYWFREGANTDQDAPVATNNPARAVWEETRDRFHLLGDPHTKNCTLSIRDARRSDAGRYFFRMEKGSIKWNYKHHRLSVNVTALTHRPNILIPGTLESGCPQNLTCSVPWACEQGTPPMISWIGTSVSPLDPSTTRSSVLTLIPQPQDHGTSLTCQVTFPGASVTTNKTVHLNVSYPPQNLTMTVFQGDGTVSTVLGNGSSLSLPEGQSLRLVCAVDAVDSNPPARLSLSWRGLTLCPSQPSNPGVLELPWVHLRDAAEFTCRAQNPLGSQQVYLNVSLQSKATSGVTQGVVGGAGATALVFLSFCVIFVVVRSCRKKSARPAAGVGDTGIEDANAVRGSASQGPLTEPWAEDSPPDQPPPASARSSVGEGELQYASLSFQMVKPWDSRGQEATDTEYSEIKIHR
Assay [5] relates to Trypanosoma cruzi. Nature of the assay: Trypanosoma cruzi phosphomannomutase and mannose-1-phosphate guanylyltransferase assay. In kind it is functional. Particulars: 10 µM.
Assay [6] addresses T2, Arginase-2, mitochondrial (Homo sapiens) (UniProt P78540).
T2 sequence (whole entry): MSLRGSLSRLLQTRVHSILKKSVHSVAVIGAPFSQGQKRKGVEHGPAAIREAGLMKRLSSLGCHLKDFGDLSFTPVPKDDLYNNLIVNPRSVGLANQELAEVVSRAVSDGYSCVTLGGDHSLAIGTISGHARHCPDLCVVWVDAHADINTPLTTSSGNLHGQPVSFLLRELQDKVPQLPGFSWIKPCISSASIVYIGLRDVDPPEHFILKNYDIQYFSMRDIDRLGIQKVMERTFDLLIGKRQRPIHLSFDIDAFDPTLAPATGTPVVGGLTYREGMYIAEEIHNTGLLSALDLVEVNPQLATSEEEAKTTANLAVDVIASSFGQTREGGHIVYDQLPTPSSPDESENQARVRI
The experiment in a line: in vitro enzyme assay to detect the production of urea directly proportional to the activity of Arginase II. Further: in the data most compounds retested in dose-response had high values. In kind it is functional. Particulars: 33.3 µM.

The target in assay [7] is T3, Proteasome subunit beta (Trypanosoma cruzi) (UniProt O96673).
T3 sequence (whole entry): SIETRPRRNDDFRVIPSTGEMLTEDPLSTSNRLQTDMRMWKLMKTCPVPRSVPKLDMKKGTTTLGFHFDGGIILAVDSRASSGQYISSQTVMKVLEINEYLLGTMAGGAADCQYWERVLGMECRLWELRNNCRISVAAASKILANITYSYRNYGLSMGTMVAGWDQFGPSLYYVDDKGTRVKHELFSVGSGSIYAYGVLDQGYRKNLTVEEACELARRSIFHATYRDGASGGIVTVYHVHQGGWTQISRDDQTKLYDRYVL
Nature of the assay: Trypanosoma cruzi proteasome chymotrypsin-like activity (TcProtChymo) assay. Further: in the data most compounds retested in dose-response had high values. The class given is functional. As to conditions: 9.37 µM.

The species entered for assay [8] is Homo sapiens. The experiment in a line: To identify inhibition of the IFN signalling (Jak-Stat) pathway via expression of an eGFP reporter gene under the control of an IFN-stimulated response element (ISRE) containing MxA promoter. In kind it is functional. Particulars: 30 µM. In general terms: In a reporter assay the amount or activity of a reporter protein is the signal.

Assay [9] concerns the target T4, Tyrosyl-tRNA synthetase, putative (Trypanosoma cruzi (strain CL Brener)) (UniProt Q4DSP6).
T4 sequence (whole entry): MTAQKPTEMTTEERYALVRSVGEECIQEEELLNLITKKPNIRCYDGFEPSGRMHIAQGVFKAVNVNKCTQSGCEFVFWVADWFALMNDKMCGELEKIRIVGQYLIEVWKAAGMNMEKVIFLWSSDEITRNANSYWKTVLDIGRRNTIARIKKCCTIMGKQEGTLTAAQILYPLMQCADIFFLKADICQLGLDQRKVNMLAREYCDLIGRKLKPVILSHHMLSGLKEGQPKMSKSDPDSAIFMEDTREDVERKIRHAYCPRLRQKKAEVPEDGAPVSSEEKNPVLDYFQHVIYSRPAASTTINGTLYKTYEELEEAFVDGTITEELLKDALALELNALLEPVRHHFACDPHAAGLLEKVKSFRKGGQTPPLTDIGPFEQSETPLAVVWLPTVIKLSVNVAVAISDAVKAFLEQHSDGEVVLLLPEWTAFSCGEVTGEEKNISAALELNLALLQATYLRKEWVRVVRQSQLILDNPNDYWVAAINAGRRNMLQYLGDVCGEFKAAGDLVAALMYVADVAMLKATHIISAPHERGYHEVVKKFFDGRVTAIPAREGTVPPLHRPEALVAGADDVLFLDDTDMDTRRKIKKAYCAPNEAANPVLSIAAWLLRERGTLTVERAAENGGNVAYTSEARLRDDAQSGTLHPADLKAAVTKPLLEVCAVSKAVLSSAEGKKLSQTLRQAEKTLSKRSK
The experiment in a line: Trypanosoma cruzi tyrosyl tRNA synthetase (TcYRS) _High Tyrosine SOP. Further: in the data most compounds retested in dose-response had high values. In kind it is functional. Particulars: 30 µM.

In assay [10] the target is T4, Tyrosyl-tRNA synthetase, putative (Trypanosoma cruzi (strain CL Brener)). The experiment in a line: Trypanosoma cruzi tyrosyl tRNA synthetase (TcYRS) SOP. The class given is functional. Particulars: 30 µM.
The target in assay [11] is Chromo domain-containing protein 1 (Saccharomyces cerevisiae (strain ATCC 204508 / S288c) (Baker's yeast)) (UniProt P32657). Nature of the assay: ScCHD-1 Enzyme Inhibition Assay. Further: in the data most compounds retested in dose-response had high values. The class given is functional. Particulars: 30 µM.
Chain of Chromo domain-containing protein 1 (Saccharomyces cerevisiae (strain ATCC 204508 / S288c) (Baker's yeast)) (P32657 whole entry, the tested form may be a part): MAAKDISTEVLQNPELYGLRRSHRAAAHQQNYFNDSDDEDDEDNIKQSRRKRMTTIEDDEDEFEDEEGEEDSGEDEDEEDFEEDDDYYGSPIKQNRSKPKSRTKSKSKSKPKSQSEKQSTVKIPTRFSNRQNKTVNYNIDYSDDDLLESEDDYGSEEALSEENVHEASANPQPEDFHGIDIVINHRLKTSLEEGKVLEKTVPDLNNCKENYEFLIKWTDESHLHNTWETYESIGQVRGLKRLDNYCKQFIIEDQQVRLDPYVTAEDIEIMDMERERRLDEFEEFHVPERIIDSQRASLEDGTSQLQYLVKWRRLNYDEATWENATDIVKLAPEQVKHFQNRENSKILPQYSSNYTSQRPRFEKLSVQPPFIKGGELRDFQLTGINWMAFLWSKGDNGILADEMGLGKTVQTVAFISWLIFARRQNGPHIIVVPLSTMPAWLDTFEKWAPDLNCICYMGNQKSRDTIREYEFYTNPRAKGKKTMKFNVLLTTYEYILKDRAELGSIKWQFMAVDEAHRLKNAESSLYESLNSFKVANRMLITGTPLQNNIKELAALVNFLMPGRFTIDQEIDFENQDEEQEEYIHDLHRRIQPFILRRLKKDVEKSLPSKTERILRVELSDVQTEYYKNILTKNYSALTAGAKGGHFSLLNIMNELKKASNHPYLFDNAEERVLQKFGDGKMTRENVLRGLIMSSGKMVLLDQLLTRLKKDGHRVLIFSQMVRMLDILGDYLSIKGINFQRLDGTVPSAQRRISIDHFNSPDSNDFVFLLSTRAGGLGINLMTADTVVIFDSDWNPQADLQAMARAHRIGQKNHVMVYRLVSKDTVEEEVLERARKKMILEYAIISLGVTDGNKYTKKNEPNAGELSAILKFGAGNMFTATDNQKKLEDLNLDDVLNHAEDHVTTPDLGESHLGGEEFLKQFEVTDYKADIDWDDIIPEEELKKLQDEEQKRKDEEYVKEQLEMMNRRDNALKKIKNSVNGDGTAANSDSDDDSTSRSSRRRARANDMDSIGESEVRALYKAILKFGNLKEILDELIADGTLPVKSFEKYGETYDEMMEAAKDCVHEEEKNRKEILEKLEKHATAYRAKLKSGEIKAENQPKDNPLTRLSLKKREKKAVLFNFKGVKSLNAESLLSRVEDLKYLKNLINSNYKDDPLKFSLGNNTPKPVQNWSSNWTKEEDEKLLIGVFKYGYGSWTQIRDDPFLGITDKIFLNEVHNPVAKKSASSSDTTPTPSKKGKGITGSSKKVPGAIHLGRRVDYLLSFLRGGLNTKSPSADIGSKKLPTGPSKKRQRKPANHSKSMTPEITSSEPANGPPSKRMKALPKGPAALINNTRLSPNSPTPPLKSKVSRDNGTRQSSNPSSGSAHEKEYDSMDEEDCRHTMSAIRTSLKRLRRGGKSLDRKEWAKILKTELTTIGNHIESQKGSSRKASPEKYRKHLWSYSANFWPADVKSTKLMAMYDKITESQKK
Assay [12] has as its system N/A. The experiment in a line: Trypanosoma cruzi proteasome luciferase counter-screen. The class given is functional. As to conditions: 9.37 µM.

For the compound `CC(C)Oc1ncccc1CNC(=O)c1cc[nH]n1`, the Percent Effect in [1] is -3.9%; in assay [2], 8.11%; in assay [3], 0.642%; in assay [4] it was 2.46%; in [5], -3.3%; in [6], -0.802%. Moreover, the Percent Effect in assay [7] is -0.18%; in assay [8] it was 3.02%; in assay [9], 2.46%; in [10] it was 6.17%; in assay [11], -2.93%.
Consider `Cc1ccc(-n2nnc(CC(=O)N3CCOCC3)c2C)cc1`, for which the Percent Effect is -3.24% in assay [1]; 18.2% in assay [2]; -1.18% in assay [3]; 11.4% in [4]; 5.61% in assay [5]; -12.4% in assay [6]. The Percent Effect in assay [7] was 13%; in assay [8], 6.11%; in [9], 6.45%; in assay [10] it was 18.5%; in assay [11], -6.8%.
As to `CC(C)c1n[nH]c(C(=O)Nc2ccncc2)c1Br`, the Percent Effect in assay [1] was -1.59%; in [2] it was 7.59%; in assay [3] it was 60%; in assay [4] it was 0.333%; in [5], -3.31%; in assay [6] it was 4.18%. Besides, the Percent Effect in [7] is 97% and 96.6% and 95.9%; in assay [12], 81.8% and 83.2%; in [8] it was 58.2%; in assay [9], 4.43%; in [10], 8.86%; in assay [11] it was -3.82%.
For the compound `CN(CC(=O)N1CCC(Oc2ccccc2)CC1)c1cnccn1`, the Percent Effect in assay [1] was -3.37%; in assay [2], 21.6%; in assay [3], -3.35%; in [4], 7.97%; in [5], 4.74%; in assay [6], 2.4%. Moreover, the Percent Effect was 5.75% in assay [7]; 18.1% in assay [8]; 5.94% in assay [9]; 25.6% in assay [10]; -8.13% in assay [11].
With `Cc1ccc(N(C)C2CCN(C(=O)CCc3ccco3)CC2)nn1`, the Percent Effect in assay [1] is -4.56%; in [2], 5.41%; in [3], 12.7%; in assay [4], 1.05%; in assay [5] it was 5.66%; in assay [6], 0.554%. The Percent Effect in assay [7] is 48.4% and 44.9% and 50.1%; in assay [12] it was 12.6% and 9.51%; in [8], 8.17%; in [9] it was 22.8%; in assay [10], 23.2%; in assay [11] it was 3.63%.
As for `COc1ccc(-c2nccnc2C2CCN(C(C)=O)CC2)cc1`, the Percent Effect in assay [1] was -3.54%; in [2], 25.7%; in assay [3] it was -4.6%; in [4], -7.08%; in assay [5] it was 0.395%; in assay [6], -3.48%. In addition, the Percent Effect in assay [7] is 11.7%; in assay [8], 8.34%; in assay [9], 1.07%; in [10], 9.09%; in assay [11] it was -9.8%.
Turning to `CNS(=O)(=O)c1cccc(C(C)NCc2nccn2C(C)C)c1` (centres undefined), the Percent Effect is -0.324% in [1]; 13.5% in assay [2]; -9.13% in assay [3]; -6.24% in assay [4]; -0.781% in [5]; 16.2% in assay [6]. The Percent Effect in assay [7] amounted to 16.3%; in assay [8], 10.9%; in [9], 10.9%; in [10], 15.8%; in [11] it was 2.31%.
For `COc1cc(/C=C/c2ncc(C(=O)O)s2)cc(Cl)c1O`, the Percent Effect in [1] is 3.12%; in assay [2], 13.9%; in assay [3], 50.5%; in assay [4], -3.01%; in assay [5], 0.923%; in assay [6] it was 4.95%. Also, the Percent Effect in assay [7] was 99.9% and 99% and 99.8%; in assay [12] it was 92.6% and 91.5%; in [8], -2.51%; in assay [9] it was 4.17%; in assay [10], 15.2%; in assay [11], -33.3%.
On to `O=C1CO[C@@H]2CN(S(=O)(=O)c3ccccc3)C[C@H]2N1CC1CC1`, for which the Percent Effect in assay [1] was -1.03%; in assay [2], 8%; in [3], 4.02%; in assay [4], 2.54%; in assay [5], -3.28%; in [6], -44.3%. Further, the Percent Effect is 7.86% in assay [7]; -3.38% in assay [8]; -8.33% in assay [9]; -20% in [10]; -6.74% in [11].
With `CN(C)C(=O)CN1CCC2(CCCN(Cc3cccn3C)C2)C1=O` (centres undefined), the Percent Effect in assay [1] is -6.92%; in [2], 10.7%; in assay [3] it was 0.926%; in assay [4], -7.4%; in assay [5], -5.12%; in assay [6], -3.96%. The Percent Effect in assay [7] is 18.2%; in assay [8], 10.5%; in [9], 1.06%; in assay [10] it was 1.28%; in assay [11], -7.43%.
For the compound `O=C(NCc1nnc2n1CCCC2)N1CCc2ccccc2C1`, the Percent Effect in assay [1] is -3.86%; in [2] it was 11.4%; in assay [3], -3.15%; in assay [4], 2.59%; in [5], -4%; in [6], 4.09%. Further, the Percent Effect in assay [7] was 4.63%; in assay [8], 4.93%; in assay [9] it was 1.04%; in assay [10], 12.7%; in [11], -7.99%.
